Assay [1] is described as follows: NCI Yeast Anticancer Drug Screen. Data for the rad50 strain (AID 155).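 Further: 0% = growth of vehicle-only cultures of the same strain.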 Particulars: S. cerevisiae rad50 strain growth inhibition, hits give high values. The method, boiled down: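 A DNA repair-deficient yeast mutant serves as the test organism; compound-induced growth inhibition is calculated against vehicle-treated cells.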
Assay [2] is described as follows: NCI Yeast Anticancer Drug Screen. Data for the mec2-1 strain (AID 157). Particulars: S. cerevisiae mec2-1 strain, hits give high values. The method, boiled down:
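Readout is yeast growth inhibition, normalised to vehicle-treated controls, in the mec2-1 strain exposed to compound.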

A short description of assay [3]: NCI Yeast Anticancer Drug Screen. Data for the sgs1 mgt1 strain (AID 161).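 Further: 0% = growth of cultures given vehicle only.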 Particulars: S. cerevisiae sgs1 mgt1 strain, hits give high values. The method, boiled down: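 Compounds are added to genetically altered yeast, and growth is compared with cultures given vehicle alone to give percent inhibition.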
Assay [4] in a line: NCI Yeast Anticancer Drug Screen. Data for the cln2 rad14 strain (AID 165).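 Further: 0% = growth equal to vehicle treated cultures.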 Particulars: S. cerevisiae cln2 rad14 strain, hits give high values. The method, boiled down: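 Relative to vehicle controls, growth inhibition of compound-treated cln2 rad14 yeast was recorded.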
The nature of assay [5]: NCI Yeast Anticancer Drug Screen. Data for the bub3 strain (AID 167). Particulars: S. cerevisiae bub3 mutant strain, hits give high values. The method, boiled down:
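Inhibition values come from growth of compound-treated mutant yeast normalised to vehicle-treated controls.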

Assay [6] can be described thus: NCI Yeast Anticancer Drug Screen. Data for the mlh1 rad18 strain (AID 175). Particulars: S. cerevisiae mlh1 rad18 strain growth inhibition, hits give high values. The method, boiled down: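 Test agents were incubated with a yeast strain of defined genotype (DNA damage repair defect). Inhibition of growth was derived by comparison with vehicle-exposed cultures.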
Where [7] appears, read: at 5.0 µM (retest, dose inferred, filed as 0.5).
The mark [8] stands for this setting: at 50.0 µM (retest, dose inferred, filed as 5.0).

The panel holds about 79,000 compounds, 15% with a hit somewhere; the sample as a whole holds those more often. A number with no mark means an inactive call. Active and inactive are the calls of the source. No stated cut-off is given here; in the data, active means growth inhibition above about 70%; inactive means the rest.

Take `CCOc1ccc(/C=C\c2ccnc3ccccc23)cc1OCC`: the growth inhibition in assay [1] (setting [7]) was -5%; in assay [1] (setting [8]), 97% (active); in assay [1] (at 50.0 µM), 98.3% (active); in assay [2] (setting [7]) it was -1%; in assay [2] (setting [8]) it was 99% (active); in assay [2] (at 50.0 µM) it was 97% (active). Also, the growth inhibition in assay [3] (setting [7]) was 1%; in assay [3] (setting [8]) it was 99% (active); in assay [3] (at 50.0 µM), 50.9%; in assay [4] (setting [7]), -3%; in assay [4] (setting [8]) it was 99% (active); in assay [4] (at 50.0 µM), 98.2% (active). The growth inhibition is 5% in assay [5] (setting [7]); 99% (active) in assay [5] (setting [8]); 97.3% (active) in assay [5] (at 50.0 µM); -13% in assay [6] (setting [7]); 98% (active) in assay [6] (setting [8]); 96.3% (active) in assay [6] (at 50.0 µM).
With `COc1cc2c(cc1O)-c1c(cnn1-c1ccc([N+](=O)[O-])cc1)CCC2`, the growth inhibition is 7% in assay [1] (setting [7]); 56% in assay [1] (setting [8]); 79% (active) in assay [1] (at 50.0 µM); 4% in assay [2] (setting [7]); 27% in assay [2] (setting [8]); 91.9% (active) in assay [2] (at 50.0 µM). Further, the growth inhibition in assay [3] (setting [7]) is 4%; in assay [3] (setting [8]), 38%; in assay [3] (at 50.0 µM) it was 85.6% (active); in assay [4] (setting [7]) it was 3%; in assay [4] (setting [8]), 52%; in assay [4] (at 50.0 µM) it was 73% (active). Further, the growth inhibition in assay [5] (setting [7]) is 0%; in assay [5] (setting [8]), 3%; in assay [5] (at 50.0 µM) it was 93.2% (active); in assay [6] (setting [7]), 17%; in assay [6] (setting [8]), 71% (active); in assay [6] (at 50.0 µM) it was 94.8% (active).
On to `CCCCCOC(=S)SSSC(=S)OCCCCC`, for which the growth inhibition in assay [1] (setting [7]) was -38%; in assay [1] (setting [8]), 96% (active); in assay [1] (at 50.0 µM), 8.65%; in assay [2] (setting [7]), 44%; in assay [2] (setting [8]), 99% (active); in assay [2] (at 50.0 µM) it was 4.7%. In addition, the growth inhibition in assay [3] (setting [7]) was 6%; in assay [3] (setting [8]), 97% (active); in assay [3] (at 50.0 µM), 22.1%; in assay [4] (setting [7]), -13%; in assay [4] (setting [8]), 66%; in assay [4] (at 50.0 µM), -0.1%. Besides, the growth inhibition in assay [5] (setting [7]) is 0%; in assay [5] (setting [8]), 98% (active); in assay [5] (at 50.0 µM), 28.2%; in assay [6] (setting [7]), 16%; in assay [6] (setting [8]) it was 97% (active); in assay [6] (at 50.0 µM), 21.9%.
On to `CC(C)C12CCC3(CCC4C(C)(C(=O)O)CCCC4(C)C3C1)C(CN)C2` (stereo not given), for which the growth inhibition in assay [1] (setting [7]) is 3%; in assay [1] (setting [8]), 98% (active); in assay [1] (at 50.0 µM) it was 97.3% (active); in assay [2] (setting [7]), 9%; in assay [2] (setting [8]) it was 98% (active); in assay [2] (at 50.0 µM) it was 95.5% (active). For the same molecule, the growth inhibition was 17% in assay [3] (setting [7]); 95% (active) in assay [3] (setting [8]); 94.9% (active) in assay [3] (at 50.0 µM); -20% in assay [4] (setting [7]); 98% (active) in assay [4] (setting [8]); 97.8% (active) in assay [4] (at 50.0 µM). Further, the growth inhibition is -4% in assay [5] (setting [7]); 98% (active) in assay [5] (setting [8]); 96% (active) in assay [5] (at 50.0 µM); 6% in assay [6] (setting [7]); 98% (active) in assay [6] (setting [8]); 93.3% (active) in assay [6] (at 50.0 µM).
As to `CCCCNc1cccc2ncccc12`, the growth inhibition in assay [1] (setting [7]) is 11%; in assay [1] (setting [8]), 53%; in assay [1] (at 50.0 µM), 17.1%; in assay [2] (setting [7]), 9%; in assay [2] (setting [8]), 34%; in assay [2] (at 50.0 µM), 9.85%. For the same molecule, the growth inhibition was 14% in assay [3] (setting [7]); 58% in assay [3] (setting [8]); 21.8% in assay [3] (at 50.0 µM); 9% in assay [4] (setting [7]); 28% in assay [4] (setting [8]); -3.9% in assay [4] (at 50.0 µM). Also, the growth inhibition is 4% in assay [5] (setting [7]); 31% in assay [5] (setting [8]); -4.2% in assay [5] (at 50.0 µM); 21% in assay [6] (setting [7]); 57% in assay [6] (setting [8]); 50% in assay [6] (at 50.0 µM).
Take `CCOC(=O)/C(=C\n1c(=O)sc2ccccc21)C(=O)c1ccccc1`: the growth inhibition in assay [1] (setting [7]) was 18%; in assay [1] (setting [8]) it was 24%; in assay [1] (at 50.0 µM), 24.6%; in assay [2] (setting [7]) it was 19%; in assay [2] (setting [8]), 55%; in assay [2] (at 50.0 µM), 50.5%. The growth inhibition is 27% in assay [3] (setting [7]); 64% in assay [3] (setting [8]); 74.8% (active) in assay [3] (at 50.0 µM); 22% in assay [4] (setting [7]); 26% in assay [4] (setting [8]); 19.5% in assay [4] (at 50.0 µM). Further, the growth inhibition is 21% in assay [5] (setting [7]); 57% in assay [5] (setting [8]); 7.95% in assay [5] (at 50.0 µM); 20% in assay [6] (setting [7]); 41% in assay [6] (setting [8]); 36.2% in assay [6] (at 50.0 µM).
For `CCN(CC)C(=S)N/N=C(\C)c1cccc(C)n1`, the growth inhibition was 84% (active) in assay [1] (setting [7]); 100% (active) in assay [1] (setting [8]); 88.7% (active) in assay [1] (at 50.0 µM); 82% (active) in assay [2] (setting [7]); 99% (active) in assay [2] (setting [8]); 91.7% (active) in assay [2] (at 50.0 µM). The growth inhibition in assay [3] (setting [7]) was 62%; in assay [3] (setting [8]), 99% (active); in assay [3] (at 50.0 µM) it was 85.3% (active); in assay [4] (setting [7]), 82% (active); in assay [4] (setting [8]) it was 99% (active); in assay [4] (at 50.0 µM), 89.4% (active). Also, the growth inhibition in assay [5] (setting [7]) is 87% (active); in assay [5] (setting [8]) it was 99% (active); in assay [5] (at 50.0 µM) it was 88.9% (active); in assay [6] (setting [7]), 81% (active); in assay [6] (setting [8]), 99% (active); in assay [6] (at 50.0 µM), 85.8% (active).
Turning to `O=[N+]([O-])c1ccc(C(Nc2ccccc2)c2ccc3cccnc3c2O)cc1` (stereo not given), the growth inhibition in assay [1] (setting [7]) was -5%; in assay [1] (setting [8]) it was 83% (active); in assay [1] (at 50.0 µM), 71.9% (active); in assay [2] (setting [7]) it was -1%; in assay [2] (setting [8]) it was 82% (active); in assay [2] (at 50.0 µM), 80% (active). For the same molecule, the growth inhibition was -10% in assay [3] (setting [7]); 85% (active) in assay [3] (setting [8]); 76% (active) in assay [3] (at 50.0 µM); -37% in assay [4] (setting [7]); 79% (active) in assay [4] (setting [8]); 81.3% (active) in assay [4] (at 50.0 µM). Besides, the growth inhibition is -11% in assay [5] (setting [7]); 85% (active) in assay [5] (setting [8]); 58.6% in assay [5] (at 50.0 µM); 4% in assay [6] (setting [7]); 85% (active) in assay [6] (setting [8]); 82.2% (active) in assay [6] (at 50.0 µM).
As for `c1c2c(cc(-n3nnc4c3CCCCCC4)c1-n1nnc3c1CCCCCC3)CCCCCC2`, the growth inhibition in assay [1] (setting [7]) was 30%; in assay [1] (setting [8]), 30%; in assay [1] (at 50.0 µM), 89.4% (active); in assay [2] (setting [7]), 26%; in assay [2] (setting [8]), 26%; in assay [2] (at 50.0 µM), 90.5% (active). The growth inhibition in assay [3] (setting [7]) is 23%; in assay [3] (setting [8]) it was 23%; in assay [3] (at 50.0 µM), 89.5% (active); in assay [4] (setting [7]), 17%; in assay [4] (setting [8]), 17%; in assay [4] (at 50.0 µM) it was 91.1% (active). In addition, the growth inhibition in assay [5] (setting [7]) was 7%; in assay [5] (setting [8]) it was 7%; in assay [5] (at 50.0 µM), 90.4% (active); in assay [6] (setting [7]) it was 27%; in assay [6] (setting [8]), 27%; in assay [6] (at 50.0 µM), 87.3% (active).
With `O=C1OC(CC(=O)c2ccc(Cl)cc2Cl)C(Cl)=C1Cl` (stereo not given), the growth inhibition is 0% in assay [1] (setting [7]); 20% in assay [1] (setting [8]); 51% in assay [1] (at 50.0 µM); 8% in assay [2] (setting [7]); 32% in assay [2] (setting [8]); 53.4% in assay [2] (at 50.0 µM). Further, the growth inhibition in assay [3] (setting [7]) was 4%; in assay [3] (setting [8]), 50%; in assay [3] (at 50.0 µM), 93% (active); in assay [4] (setting [7]) it was 1%; in assay [4] (setting [8]) it was 6%; in assay [4] (at 50.0 µM), 78.4% (active). In addition, the growth inhibition in assay [5] (setting [7]) is -7%; in assay [5] (setting [8]), 10%; in assay [5] (at 50.0 µM), 58.5%; in assay [6] (setting [7]), -1%; in assay [6] (setting [8]) it was 41%; in assay [6] (at 50.0 µM) it was 97.3% (active).

Values taken from PubChem BioAssay (NCI).
